Test results reported in the supplement of paper PMC6555819.

The sequences below were run on THRa:RXRa (NR concentration 90 nM, RXRa partner concentration 90 nM) (assay: PBM binding z-score (relative to random genomic background probes); higher = stronger binding; sequences stand for … in GC…GCGATTGACAGCGTAGAATGAAGG).
How it was run: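 Scanned fluorescence from custom Agilent 4×180K protein-binding microarrays was regression-normalized. Binding z-scores use random background probes as reference. Ligand-free nuclear receptor dimers were incubated on the arrays for 1 h and detected with antibodies against each partner (one per run).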

Sequence | PBM binding z-score
CGAACTAGGGCATCCAGGACAGTGAATACATTGA | 1.61
TCGAATAGGTTAGTCGGGGCATTCAGCCAACATA | 1.46
TCTGGGAGGACACGAAAGGTCAGAGCTCGACATC | 3.73
CCGAGTAGGTTATGGGGCATACAGGCAACGGTGA | 0.28
CAGCCTAGGTCAGGGCCAGTTTAGGAGGAACGTT | 2.2
TAGCCTAGGTCAAGGGCCAGTATACCACGCGAAC | 2.78
ACTAGTTGGTCAGCTGAGGTCATACACAATTCGG | 4.94
CGTCCAAGGTCAAGGTCAGTCAAAGAGACTCGAA | 4.16
AGTCAAAGTTCGTCTAGGTAACGTAAGATATGCT | 1.97
CGTTAAAGTTCAACTAAGGTAACGTAAAGCACGC | 5.26
ACTTACGGGTCAACGAGGGTATAGCACGCGTATA | 3.42
ATCTCTAAGTAAAGATAGTTCAGTGAATGCAAAT | 0.429
GATACAGGGTCAGCTAGAGGCTAGAGTATGGAAA | 2.86
CCAGACAGGTGAGAAGGGAACTCAGCCTCGATTA | 0.215
CCTGCTAAGTCAATGGTCAGCTAAAGCAGCTCGC | -0.402
CTACCAAGGTGAACAAGGTCGCTGATTACTATTC | 3.28
CCTGCTAGGTCATGATCAGCTAATCTACAGTATG | 2.75
TCTAGCAGGACAGAGGGTCACTCAAGAGGTACGG | 1.86
ACTAGCAGGCCAAGTTTGGTTCACTCAAACAAAG | 0.405
ATCTCTAGCTAACAAGTTCAGTGAAAGAGAGGAC | 1

Sequence | PBM binding z-score
TCTATCAGGCCAGAGGGTCACTCAAGAGGTACGG | 2.29
GTACCAAGGTGCATAGGTCGTTGATGAGTAGGCG | 0.111
GCTATTACTTGAAAGGGCAACCGAATGATTCTCG | 0.521
TGTCAAAGTTCAGAGGTAACGTAAGTATCCACAC | 2.53
TGGAGTAGGTTAGGGGCATTCAGAATGGCGTCGA | 1.51
CCTTACGGGTCACTCCAGTTTATAGCATCGGAGT | 4.11
CCGTCTGGGGCAGAAAGGTTACCATACCATCCGG | 0.782
CCTAGTTGGTCAGGAGGGCACACACCGGATATGA | 0.623
TCTATTCGTTGATTAGGGCAACCGAAACAGCGGA | 0.404
GCTGCTAGGTCCGGTTGGTCAGCTAACGGGTACG | -0.903
GGAACGAGGGCAAAGTGGATAGCATCTGTCGACG | 0.965
GCTAGCAGGCCATTTGGGTCTCTCAATGACGGGC | 0.0257
ATCGAAAGTTCGAAGGTGAGTATACCCACCCGAA | 0.601
AGAATGAGGTTATTAAAATCAGGGAATTGCGGTC | 1.89
ATCTCTAGGTAACAAGTTCAGTGGAAGAGAGGAC | 1.56
GGAACGAGGGCAAAGTTGAAAGCATCTGTCGACG | 1.59
TCTTTTAGATCAAAGGTTAAGAAAGCCGAAGCCT | 1.33
AGAGCGAGGGCACGCTGAGTTGATAGCAGAGTAG | 1.51
ACTCGGAGGACAAAGGTCTGAGCTACGCCAGTGA | 0.538
